Test results: article PMC5540273 (PLoS ONE, 2017)
Where “and” joins values, the source holds several entries; their conditions need not be identical. Equal values may be shown once. Read-outs that look alike come from different tables or passages of the source.

What was measured:
CSF1R-autoinhibited = conditions: concentration: 1 μM, replicates: in singlicate, n = 1
CSF1R = conditions: concentration: 1 μM, replicates: in singlicate, n = 1
CSK = conditions: concentration: 1 μM, replicates: in singlicate; n = 1
CSNK1A1L = conditions: concentration: 1 μM, replicates: in singlicate, n = 1
CSNK1A1 = conditions: concentration: 1 μM, replicates: in singlicate; n = 1
CSNK1D = conditions: concentration: 1 μM, replicates: in singlicate, n = 1
CSNK1E = conditions: concentration: 1 μM, replicates: in singlicate, n = 1
CSNK1G1 = conditions: concentration: 1 μM, replicates: in singlicate, n = 1
CSNK1G2 = conditions: concentration: 1 μM, replicates: in singlicate; n = 1
CSNK1G3 = conditions: concentration: 1 μM, replicates: in singlicate, n = 1
CSNK2A1 = conditions: concentration: 1 μM, replicates: in singlicate, n = 1
CSNK2A2 = conditions: concentration: 1 μM, replicates: in singlicate, n = 1
CTK = system: T1, CTK; conditions: concentration: 1 μM, replicates: in singlicate, n = 1
T1 construct: gene MATK

DAPK1 = conditions: concentration: 1 μM, replicates: in singlicate, n = 1
DAPK2 = conditions: concentration: 1 μM, replicates: in singlicate, n = 1
DAPK3 = conditions: concentration: 1 μM, replicates: in singlicate; n = 1
DCAMKL1 = system: T2, DCAMKL1; conditions: concentration: 1 μM, replicates: in singlicate, n = 1
T2 construct: gene DCLK1

DCAMKL2 = system: T3, DCAMKL2; conditions: concentration: 1 μM, replicates: in singlicate; n = 1
T3 construct: gene DCLK2

DCAMKL3 = system: T4, DCAMKL3; conditions: concentration: 1 μM, replicates: in singlicate, n = 1
T4 construct: gene DCLK3

DDR1 = conditions: concentration: 1 μM, replicates: in singlicate, n = 1
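Also: KINOMEscan kinase panel screen.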

Structure (SMILES): COc1ccc(-c2nc3n(c2-c2ccncc2)CCC3)cc1 [SKF-104493]
- %Inh (CSF1R-autoinhibited; 1 µM): 6% and 9%
- %Inh (CSF1R; 1 µM): 23% and 2%
- %Inh (CSK): 0%
- %Inh (CSNK1A1L; 1 µM): 12% and 0%
- %Inh (CSNK1A1): 0%
- %Inh (CSNK1D; 1 µM): 40% and 18%
- %Inh (CSNK1E; 1 µM): 22% and 7%
- %Inh (CSNK1G1; 1 µM): 0% and 13%
- %Inh (CSNK1G2): 0%
- %Inh (CSNK1G3; 1 µM): 6% and 14%
- %Inh (CSNK2A1; 1 µM): 0% and 2%
- %Inh (CSNK2A2; 1 µM): 13% and 15%
- %Inh (CTK; 1 µM): 25% and 0%
- %Inh (DAPK1; 1 µM): 82% and 21%
- %Inh (DAPK2; 1 µM): 0% and 6%
- %Inh (DAPK3): 0%
- %Inh (DCAMKL1; 1 µM): 21% and 0%
- %Inh (DCAMKL2): 0%
- %Inh (DCAMKL3; 1 µM): 0% and 18%
- %Inh (DDR1; 1 µM): 33% and 67%

Structure (SMILES): Clc1cccc(-c2nc(Nc3ccncc3)c3ccccc3n2)c1 [GW873004]
- %Inh (CSF1R-autoinhibited): 0%
- %Inh (CSF1R): 0%
- %Inh (CSK): 0%
- %Inh (CSNK1A1L): 7%
- %Inh (CSNK1A1): 29%
- %Inh (CSNK1D): 12%
- %Inh (CSNK1E): 23%
- %Inh (CSNK1G1): 3%
- %Inh (CSNK1G2): 10%
- %Inh (CSNK1G3): 18%
- %Inh (CSNK2A1): 0%
- %Inh (CSNK2A2): 14%
- %Inh (CTK): 0%
- %Inh (DAPK1): 0%
- %Inh (DAPK2): 0%
- %Inh (DAPK3): 11%
- %Inh (DCAMKL1): 13%
- %Inh (DCAMKL2): 0%
- %Inh (DCAMKL3): 41%
- %Inh (DDR1): 79%

Structure (SMILES): COc1cc2c(Nc3cccc(NC(=O)c4ccccc4)c3)ncnc2cc1OCCCN1CCOCC1 [GSK223810]
- %Inh (CSF1R-autoinhibited): 0%
- %Inh (CSF1R): 83%
- %Inh (CSK): 23%
- %Inh (CSNK1A1L): 63%
- %Inh (CSNK1A1): 62%
- %Inh (CSNK1D): 60%
- %Inh (CSNK1E): 54%
- %Inh (CSNK1G1): 13%
- %Inh (CSNK1G2): 0%
- %Inh (CSNK1G3): 18%
- %Inh (CSNK2A1): 6%
- %Inh (CSNK2A2): 22%
- %Inh (CTK): 0%
- %Inh (DAPK1): 0%
- %Inh (DAPK2): 15%
- %Inh (DAPK3): 28%
- %Inh (DCAMKL1): 0%
- %Inh (DCAMKL2): 14%
- %Inh (DCAMKL3): 16%
- %Inh (DDR1): 12%

Structure (SMILES): CCn1c(-c2ccncc2)nc2cnccc21 [SB-735216]
- %Inh (CSF1R-autoinhibited): 47%
- %Inh (CSF1R): 2%
- %Inh (CSK): 0%
- %Inh (CSNK1A1L): 10%
- %Inh (CSNK1A1): 22%
- %Inh (CSNK1D): 8%
- %Inh (CSNK1E): 0%
- %Inh (CSNK1G1): 6%
- %Inh (CSNK1G2): 0%
- %Inh (CSNK1G3): 4%
- %Inh (CSNK2A1): 18%
- %Inh (CSNK2A2): 0%
- %Inh (CTK): 11%
- %Inh (DAPK1): 1%
- %Inh (DAPK2): 0%
- %Inh (DAPK3): 0%
- %Inh (DCAMKL1): 8%
- %Inh (DCAMKL2): 0%
- %Inh (DCAMKL3): 0%
- %Inh (DDR1): 0%

Structure (SMILES): Cl.O=S(=O)(c1cccc(F)c1)c1ccc(Nc2ncnc3cc(Br)sc23)cc1Cl [GSK306886]
- %Inh (CSF1R-autoinhibited): 0%
- %Inh (CSF1R): 8%
- %Inh (CSK): 30%
- %Inh (CSNK1A1L): 0%
- %Inh (CSNK1A1): 0%
- %Inh (CSNK1D): 36%
- %Inh (CSNK1E): 22%
- %Inh (CSNK1G1): 0%
- %Inh (CSNK1G2): 0%
- %Inh (CSNK1G3): 33%
- %Inh (CSNK2A1): 0%
- %Inh (CSNK2A2): 37%
- %Inh (CTK): 0%
- %Inh (DAPK1): 8%
- %Inh (DAPK2): 0%
- %Inh (DAPK3): 47%
- %Inh (DCAMKL1): 6%
- %Inh (DCAMKL2): 0%
- %Inh (DCAMKL3): 9%
- %Inh (DDR1): 2%

Structure (SMILES): COc1cc2ncnc(Nc3ccc(OCc4ccccc4Br)c(Cl)c3)c2cc1OC.Cl [GI261590]
- %Inh (CSF1R-autoinhibited): 10%
- %Inh (CSF1R): 7%
- %Inh (CSK): 7%
- %Inh (CSNK1A1L): 0%
- %Inh (CSNK1A1): 0%
- %Inh (CSNK1D): 24%
- %Inh (CSNK1E): 24%
- %Inh (CSNK1G1): 0%
- %Inh (CSNK1G2): 0%
- %Inh (CSNK1G3): 27%
- %Inh (CSNK2A1): 0%
- %Inh (CSNK2A2): 0%
- %Inh (CTK): 0%
- %Inh (DAPK1): 0%
- %Inh (DAPK2): 0%
- %Inh (DAPK3): 17%
- %Inh (DCAMKL1): 14%
- %Inh (DCAMKL2): 0%
- %Inh (DCAMKL3): 21%
- %Inh (DDR1): 0%

Structure (SMILES): Cc1ccc(O)cc1Nc1cc(C(F)(F)F)nc2ccc(-c3ccncc3)cc12 [GW630823]
- %Inh (CSF1R-autoinhibited): 0%
- %Inh (CSF1R): 3%
- %Inh (CSK): 0%
- %Inh (CSNK1A1L): 23%
- %Inh (CSNK1A1): 4%
- %Inh (CSNK1D): 15%
- %Inh (CSNK1E): 0%
- %Inh (CSNK1G1): 6%
- %Inh (CSNK1G2): 1%
- %Inh (CSNK1G3): 5%
- %Inh (CSNK2A1): 0%
- %Inh (CSNK2A2): 2%
- %Inh (CTK): 2%
- %Inh (DAPK1): 16%
- %Inh (DAPK2): 17%
- %Inh (DAPK3): 11%
- %Inh (DCAMKL1): 25%
- %Inh (DCAMKL2): 0%
- %Inh (DCAMKL3): 15%
- %Inh (DDR1): 40%

Structure (SMILES): CSc1nn2c(=O)cc(N3CCOCC3)nc2n1Cc1cccc(Cl)c1Cl [GSK2347225]
- %Inh (CSF1R-autoinhibited): 0%
- %Inh (CSF1R): 4%
- %Inh (CSK): 0%
- %Inh (CSNK1A1L): 32%
- %Inh (CSNK1A1): 0%
- %Inh (CSNK1D): 13%
- %Inh (CSNK1E): 87%
- %Inh (CSNK1G1): 6%
- %Inh (CSNK1G2): 0%
- %Inh (CSNK1G3): 33%
- %Inh (CSNK2A1): 5%
- %Inh (CSNK2A2): 33%
- %Inh (CTK): 0%
- %Inh (DAPK1): 14%
- %Inh (DAPK2): 5%
- %Inh (DAPK3): 24%
- %Inh (DCAMKL1): 29%
- %Inh (DCAMKL2): 0%
- %Inh (DCAMKL3): 3%
- %Inh (DDR1): 17%

Structure (SMILES): COc1ccc(Nc2nccc(N3CCC(NC(=O)Nc4ccc5c(c4)OCO5)C3)n2)cc1 (centres unmarked) [GSK1379745]
- %Inh (CSF1R-autoinhibited): 16%
- %Inh (CSF1R): 0%
- %Inh (CSK): 0%
- %Inh (CSNK1A1L): 24%
- %Inh (CSNK1A1): 0%
- %Inh (CSNK1D): 83%
- %Inh (CSNK1E): 22%
- %Inh (CSNK1G1): 1%
- %Inh (CSNK1G2): 2%
- %Inh (CSNK1G3): 16%
- %Inh (CSNK2A1): 5%
- %Inh (CSNK2A2): 0%
- %Inh (CTK): 0%
- %Inh (DAPK1): 26%
- %Inh (DAPK2): 14%
- %Inh (DAPK3): 17%
- %Inh (DCAMKL1): 0%
- %Inh (DCAMKL2): 14%
- %Inh (DCAMKL3): 0%
- %Inh (DDR1): 15%

Structure (SMILES): CC(C)N1CCC(n2cnc(-c3ccc(F)cc3)c2-c2ccnc(N)n2)CC1 [SB-223132]
- %Inh (CSF1R-autoinhibited): 0%
- %Inh (CSF1R): 0%
- %Inh (CSK): 0%
- %Inh (CSNK1A1L): 31%
- %Inh (CSNK1A1): 93.1%
- %Inh (CSNK1D): 96.4%
- %Inh (CSNK1E): 98.8%
- %Inh (CSNK1G1): 2%
- %Inh (CSNK1G2): 3%
- %Inh (CSNK1G3): 6%
- %Inh (CSNK2A1): 0%
- %Inh (CSNK2A2): 0%
- %Inh (CTK): 0%
- %Inh (DAPK1): 26%
- %Inh (DAPK2): 0%
- %Inh (DAPK3): 17%
- %Inh (DCAMKL1): 22%
- %Inh (DCAMKL2): 4%
- %Inh (DCAMKL3): 20%
- %Inh (DDR1): 46%
